# KCNQ2 inh – rat KCNQ2 potassium channel inhibitors, primary screen, cell-based, CHO-K1, FluxOR thallium flux, B-score; Potassium voltage-gated channel subfamily KQT member 2 (Rattus norvegicus), O88943; 20 min; hits give low values; B-score at 10 µM; actives 1.1% (n = 310,000);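 active = fluorescence ratio B-score at most minus 3 library SDs, with starting brightness B-score within 2 library SDs, cut at about -5.5 in these data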
# Target sequence (O88943 whole entry, looked up): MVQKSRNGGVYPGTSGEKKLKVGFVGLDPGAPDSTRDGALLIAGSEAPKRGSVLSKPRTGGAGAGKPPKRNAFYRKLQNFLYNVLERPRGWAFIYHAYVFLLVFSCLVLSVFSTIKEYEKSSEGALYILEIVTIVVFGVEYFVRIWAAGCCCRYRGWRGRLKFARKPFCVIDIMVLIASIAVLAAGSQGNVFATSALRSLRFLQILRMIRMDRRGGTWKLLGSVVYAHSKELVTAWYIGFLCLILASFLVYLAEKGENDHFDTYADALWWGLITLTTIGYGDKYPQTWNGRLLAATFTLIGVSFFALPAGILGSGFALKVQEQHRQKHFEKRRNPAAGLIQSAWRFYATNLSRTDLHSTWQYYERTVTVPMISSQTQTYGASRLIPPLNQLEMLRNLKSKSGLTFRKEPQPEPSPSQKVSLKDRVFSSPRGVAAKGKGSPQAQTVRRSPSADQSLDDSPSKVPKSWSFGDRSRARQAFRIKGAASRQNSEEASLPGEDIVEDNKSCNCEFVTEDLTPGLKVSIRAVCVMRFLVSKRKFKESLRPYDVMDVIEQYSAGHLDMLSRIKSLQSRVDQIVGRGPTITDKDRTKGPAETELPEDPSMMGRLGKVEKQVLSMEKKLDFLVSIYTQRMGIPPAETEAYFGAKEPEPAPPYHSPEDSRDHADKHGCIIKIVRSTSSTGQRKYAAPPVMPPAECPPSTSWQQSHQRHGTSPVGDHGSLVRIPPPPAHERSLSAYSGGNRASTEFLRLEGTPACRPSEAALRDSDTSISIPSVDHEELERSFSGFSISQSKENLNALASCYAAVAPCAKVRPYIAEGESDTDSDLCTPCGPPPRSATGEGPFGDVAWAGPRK
# KCNQ2 pot – potentiators of rat KCNQ2 potassium channel. Potassium voltage-gated channel subfamily KQT member 2 (Rattus norvegicus), O88943. actives 0.54% (n = 310,000). B-score at 10 µM. CHO-K1 KCNQ2, FluxOR thallium flux fluorescence; hits give high values. AID 2239, 2010;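 active = fluorescence ratio B-score at least 3 SD of library B-scores, with initial fluorescence B-score within 3 of them, cut at about 5.3 in these data; same plate scores as AID 2156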;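 also: B-score of peak minus minimum over baseline fluorescence ratio after K+ and Tl+ stimulus; positive B-score means potentiation of KCNQ2 with more thallium influx and brighter signal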
# Hits are given with their value; i = inactive; nt = no result given. Compounds with a hit are over-represented: about 1.6% of the library has one in this group of screens.
SMILES,KCNQ2 inh,KCNQ2 pot
O=c1c2c3nc4ccccc4nc3n(/N=C/c3ccco3)c2ncn1CCC1=CCCCC1,-6.6,i
Cc1cccc(C(=O)Nc2ccc(C(=O)/C=C/c3ccncc3)cc2)c1,-6,i
C[C@H]1[C@H](C)CC[C@]2(C)CC[C@]3(C)C(=CC[C@@H]4[C@@]5(C)CC[C@@H](O)[C@](C)(C(=O)O)[C@@H]5CC[C@]43C)[C@H]12,-9.2,i
CCc1nc(SCC(=O)N2CCOCC2)c2c(=O)n(C)c(=O)n(C)c2n1,i,i
O=c1[nH]c2ccc([N+](=O)[O-])cc2nc1/C=C(\O)c1ccccc1,i,nt
COC(=O)CCCC(=O)NCC1(N(C)Cc2ccccc2)Cc2ccccc2C1,i,nt
Cc1cccc[n+]1CC(=O)N1c2ccccc2Sc2ccccc21,i,nt
CN(C(=S)NC(=O)/C=C/c1ccc(F)cc1)C1CCCCC1,i,nt
COC(=O)c1cccc(NC(=O)c2cc3sccc3n2C)c1,i,nt
Cc1ccc2c(c1)N(Cc1ccc3c(c1)OCO3)C(=O)C(C)O2 (centres undefined),i,nt
Cc1cccc(NCc2ccccc2OCc2ccccc2F)c1,-5.5,i
CCC(C)NCCOCCOc1ccc(Cl)c2ccccc12 (centres undefined),i,i
COc1ccc(NC(=O)CCCC(=O)c2ccccc2)c(OC)c1,i,nt
Cc1cc(NC(=O)c2nn(C)c(C)c2Br)no1,i,i
COc1cccc(CNC(=O)C2CCN(S(=O)(=O)c3ccc4c(c3)CC(C)N4C(C)=O)CC2)c1 (centres undefined),i,i
O=C(NC(Cc1c[nH]c2ccccc12)C(=O)N/N=C/c1cccc2ccccc12)c1cccs1 (centres undefined),-8.1,i
CCCn1c(=O)c(C(=O)NCCc2ccc(OC)c(OC)c2)c(O)c2ccccc21,-6.2,i
CCC(=O)c1cn(CC(=O)Nc2ccc(C)cc2)c2ccccc12,i,nt
O=C(CCN1CCC(c2ccccc2)C1)c1ccc2c(c1)OCCO2 (centres undefined),-6.2,i
CCOc1ccc(NC(=O)COC(=O)C2C3CC4OC(=O)C2C4C3)cc1 (centres undefined),i,nt
Cc1cccnc1Nc1nc(-c2ccccn2)cs1,i,i
CC(C)(C)c1ccc(CN(Cc2ccccc2)C(c2ccccn2)c2nnnn2C(C)(C)C)cc1 (centres undefined),-9.4,i
CC(C)N(C(=O)CSc1nc2ccccc2n1-c1ccccc1)C(C)C,-6,i
CSc1nc(Cl)c(Cc2ccc(OC(C)C)cc2)c(N(C)C)n1,-6,i
CC1CC(NC(=O)Cc2ccc(Br)cc2)CC(C)(C)C1 (centres undefined),-5.7,i
SMILES,KCNQ2 inh,KCNQ2 pot
O=C(/C=C/c1cccnc1)c1ccc(O)cc1,i,nt
O=C1CCC[C@@H]2[C@H]3CCC[N+]4([O-])CCC[C@@H](CN12)[C@@H]34 (some centres undefined),i,i
Nc1nc(-c2ccccc2)c(-c2ccccc2)o1,i,nt
O=C(O)CCS(=O)(=O)c1nc(-c2cccs2)cc(C(F)(F)F)n1,i,nt
N#CCCN(Cc1ccccc1)S(=O)(=O)c1cccs1,i,i
CN(C)CCNC(=O)c1ccc(COc2ccc(Cl)cc2Cl)cc1,-7.6,i
COc1ccc(CN2CCC(Oc3cc(C(=O)NC4CC4)ccc3OC)CC2)c(O)c1,i,i
COc1cccc(NC(=S)N2CCN(S(=O)(=O)c3ccccc3)CC2)c1,i,nt
CCC1CCCCN1C(=O)COc1ccc(F)cc1 (centres undefined),i,i
COC(=O)c1ccccc1NC(=O)c1ccc(COc2ccc(C)c(C)c2)o1,-6.59,i
COCCNC(=S)N(CCc1c(C)[nH]c2ccccc12)Cc1cccnc1,i,i
COC(=O)c1cccc(C#CC(NP(=O)(c2ccccc2)c2ccccc2)c2ccccc2)c1 (centres undefined),-6.3,i
NC(=O)Cn1c(=O)n(Cc2ccccc2)c(=O)c2cccnc21,i,i
COc1ccc(S(=O)(=O)NC2CC(=O)N(c3ccccc3)C2)cc1C (centres undefined),i,nt
Nc1ccccc1SCc1ccccc1Cl,i,nt
S=C(Nc1ccccc1)Nc1nccs1,i,6.55
Cc1ccc(NC(=O)N(Cc2ccco2)C(C)c2ccco2)cc1C (centres undefined),-5.9,i
CC(C)CN1C(=O)/C(=C/c2ccco2)NC1=S,i,i
CN1CCN(CCc2nc3cc(NC(=O)COc4ccc([N+](=O)[O-])cc4)ccc3n2C)CC1,i,i
Cc1ccc(CC(CC(=O)O)C(=O)NCc2ccccc2)cc1 (centres undefined),i,nt
CCc1cc(C(=O)OC)c(NC(=O)CC2NCCNC2=O)s1 (centres undefined),i,i
COc1cc2ccc(=O)oc2c(CC=C(C)C)c1OC,i,i
COc1ccc(NC(=O)C2CCCN(S(=O)(=O)c3ccc4c(c3)CCCN4C(C)=O)C2)cc1Cl (centres undefined),i,i
CCCCCNC(=O)c1ccc2c(=O)n(CC3CCCO3)c(=S)[nH]c2c1 (centres undefined),i,i
Cc1sc2ncnc(N3CCC(C(=O)Nc4ccccc4C(C)(C)C)CC3)c2c1C,i,nt
SMILES,KCNQ2 inh,KCNQ2 pot
COc1ccc(OC)c(C(C)NC(=O)C23CC4CC(CC(C4)C2)C3)c1 (centres undefined),i,i
CC(Sc1nc2cc([N+](=O)[O-])ccc2n1-c1ccc(F)cc1)C(=O)NCc1ccc2c(c1)OCO2 (centres undefined),-8,i
Cc1ccc(OCc2ccc(C(=O)NN)o2)cc1C,i,nt
Cc1ccc(C(NC(=O)NC(C)c2ccccc2)C(Cl)(Cl)Cl)cc1F (centres undefined),i,17
CCOC(=O)CCNC(=O)N1CCCC(N(C)CCc2ccccc2)C1 (centres undefined),i,nt
CC(c1cccs1)N(Cc1ccco1)C(=O)Nc1ccc(Cl)c(Cl)c1 (centres undefined),-13,i
Cc1cccc(N2CCN(CC(=O)Nc3ccc(S(=O)(=O)N4CCOCC4)cc3)CC2)c1C,i,nt
Cc1ccc(/C=C/S(=O)(=O)NCC(=O)OCC(=O)NCc2ccccc2)cc1,i,i
COc1ccc(N2CCN(C(=O)C3(C)CC3(Cl)Cl)CC2)cc1 (centres undefined),i,nt
Cc1noc(C)c1CSc1nc2ccccc2c(=O)n1-c1ccccc1,-7.1,i
O=C(Cc1cccs1)N1CCN(S(=O)(=O)c2cccc([N+](=O)[O-])c2)CC1,i,nt
CC1CC(C)CN(CCCNC(=O)CN2C(=O)c3cccnc3Oc3ccc(Cl)cc32)C1 (centres undefined),i,nt
CCN(CC)S(=O)(=O)c1ccc(N2CCOCC2)c(NC(=O)c2cccc3ccccc23)c1,i,nt
Cc1ccc(OCCC(=O)OC(C)C(=O)Nc2ccc(Cl)cn2)cc1 (centres undefined),i,i
Cc1cccnc1NC(=O)c1ccc(C(=O)c2ccccc2)cc1,i,nt
CC(=O)NCCC(=O)N1CCCC(N2CCN(c3cccc(Cl)c3)CC2)C1 (centres undefined),i,nt
COc1ccccc1N1CCN(C(=O)CSc2nc(-c3ccccc3)cc(=O)[nH]2)CC1,i,nt
CCOC(=O)C(C)NC(=O)CCc1nnc2ccc(N3CCC(C)CC3)nn12 (centres undefined),i,nt
O=C(Nn1c(SCc2ccccc2F)nc2ccsc2c1=O)c1ccccc1,-6.36,i

# Assay outcomes deposited in PubChem by Johns Hopkins Ion Channel Center.
